HEK cytotox: Cytotoxic Profiling in HEK 293 Cell Line of Diverse Libraries Using Quantitative High-Throughput Screening. actives 6.6% (n = 94,000). HEK 293 viability, ATP luminescence (CellTiter-Glo), 48-72 h. Potency, µM (top dose mostly 115 µM), for inactives: top-dose activity change, negative = cytotoxicity, most hits filed as inhibitors; further: nearly all actives have a fitted effect of over 60% in size
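HEK 293 cells seeded at 250 cells/well were exposed to compound for 48 or 72 hr at 37 degree Celsius. Viability taken as ATP content by CellTiter-Glo luminescence.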
NPR1 antag: Natriuretic polypeptide receptor (hNpr1) antagonism - Primary qHTS | Atrial natriuretic peptide receptor 1 (Homo sapiens), P16066 | HEK293 hNpr1 GloSensor cGMP, ANP-stimulated luminescence | Potency, µM (highest dose often 46.3 µM), for inactives: at the top dose activity change, negative = inhibition, usual class: inhibitors | actives 1.6% (n = 76,000) | AID 1347048, 2019; calls by dose curve; further: nearly all actives have a fitted effect of over 60% in size
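HEK293 cells stably expressing human Npr1 and cGMP GloSensor pGS-40F, loaded 2 h with 2% GloSensor reagent, given compound 30 min at room temperature. Luminescence read before and 20 min after 0.1 nM hNppA.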
NIH3T3 tox: Cytotoxic Profiling in NIH 3T3 Cell Line of Diverse Libraries Using Quantitative High-Throughput Screening | NIH 3T3 viability, CellTiter-Glo ATP luminescence, 48-72 h | Potency, µM (series often up to 96.7 µM), for the others: at the highest dose activity change, negative = cytotoxicity, hits mostly inhibitors | AID 1345082, 2018 | actives 4.3% (n = 94,000); further: nearly all actives have a fitted effect of over 55% in size
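Viability of NIH 3T3 cells after 48 or 72 hr compound treatment at 37 °C was assessed by CellTiter-Glo, with luminescence imaged following a 10 min room-temperature step.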
FLuc inh: Firefly luciferase inhibition profiling of diverse chemical library using quantitative high-throughput screening. purified P. pyralis luciferase, luminescence, biochemical. Potency, µM (titrated, usually from 115 µM), usual class: inhibitors. Luciferin 4-monooxygenase (Photinus pyralis), P08659. actives 2.5% (n = 76,000); further: nearly all actives have a fitted effect of over 65% in size
Target sequence (P08659 whole entry, looked up): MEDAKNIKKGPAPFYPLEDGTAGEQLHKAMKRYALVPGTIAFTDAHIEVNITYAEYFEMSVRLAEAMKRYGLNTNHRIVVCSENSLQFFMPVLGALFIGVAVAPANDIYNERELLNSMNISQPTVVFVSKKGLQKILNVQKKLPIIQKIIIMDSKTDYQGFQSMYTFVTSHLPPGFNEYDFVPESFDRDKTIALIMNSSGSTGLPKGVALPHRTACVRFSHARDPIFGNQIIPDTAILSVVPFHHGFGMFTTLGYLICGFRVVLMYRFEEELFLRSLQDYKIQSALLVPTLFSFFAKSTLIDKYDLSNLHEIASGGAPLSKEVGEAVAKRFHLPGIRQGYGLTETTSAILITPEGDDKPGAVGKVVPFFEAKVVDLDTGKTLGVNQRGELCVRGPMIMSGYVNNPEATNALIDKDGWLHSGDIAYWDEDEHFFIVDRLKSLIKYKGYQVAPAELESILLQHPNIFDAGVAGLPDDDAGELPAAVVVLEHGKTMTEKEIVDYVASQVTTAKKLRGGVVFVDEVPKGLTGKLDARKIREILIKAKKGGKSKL
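Cell-free enzyme assay, 10nM P. pyralis luciferase, luciferin and ATP each at 10uM. Inhibition profiled over a 6-point titration, read as luminescence.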
* marks the source's active call; other numbers are inactive results; i = inactive; ? = inconclusive; / = no result given; [ ] = dose if it differs, or a comment. In the library only some 11% were active in any assay of this set; here they are far more common. Unless noted, the call rests on the fitted dose curve; in most records, active means well fitted curve in the direction sought with a large enough effect; inconclusive means small, poorly fitted or top-dose-only effect, or another doubt; inactive means no such curve, though single readings can be large; an effect the other way counts as inactive or inconclusive. On the % scale 0 is the no-effect control and ±100 the full control effect; potency means the concentration at half of the fitted maximal effect.

SMILES	HEK cytotox	NPR1 antag	NIH3T3 tox	FLuc inh
O=[S+]([O-])(c1ccccc1)N1CCn2c(nnc2C2CCCNC2)C1 (stereo not drawn)	?	11%	-8%	i
Cc1ccc(C(=O)NCC2CCN(c3cnn(C)c(=O)c3)C2)c(=O)n1C (stereo not drawn)	?	5%	-8%	i
O=C(NCCCN1CCOCC1)c1ccc(-c2ccc(N3CCCCCC3)nc2)cc1	35µM*	-12%	?	?
O=C1NC(=NC2CCCCC2)C2(CCCN(Cc3ccccc3)C2)N1c1cc(F)cc(F)c1 (stereo not drawn)	?	/	35µM*	/
O=C(NC1CCCN(c2cc(-c3ccc(Cl)cc3)[nH]n2)C1)c1ccc(Br)o1 (stereo not drawn)	45µM*	-25%	?	i
O=C(NC1CCCC1)c1csc(N2CCN(c3cccc(Cl)c3)CC2)n1	35µM*	-19%	?	i
Cc1cccc(N2Cc3c(ncnc3N3CCC(N4CCCCC4)CC3)N(C)CC2=O)c1	-1%	/	-29%	/
COc1ccc(-c2noc([C@@H]3CCCN3C(=O)c3ccc(C)cc3)n2)cc1OC	?	4%	-29%	i
Cc1nn(-c2ccccc2)c2c1C(C(C)C)N(C1CCN(C(=O)N(C)C)CC1)C2=O (stereo not drawn)	45µM*	/	?	/
Cc1ccc(CNC(=O)CN2C(=O)C(c3ccccc3)=NC23CCCCC3)cc1	?	-6%	?	i
Cc1nc2c(OCC(=O)c3ccccc3)cccn2c(=O)c1-c1cc(C)n(-c2ccc(Cl)cc2)n1	?	0%	?	28µM*
Clc1cccc(-c2cnc([C@@H]3COCCN3Cc3ccccc3)[nH]2)c1	100µM*	?	79µM*	i
CCCc1noc(CN(C)C(C(=O)O)c2ccc(OC)c(F)c2)n1 (stereo not drawn)	i	1%	i	i
CN1C[C@@H](NC(=O)c2ccc(F)cc2)C[C@H]1c1nc(-c2ccc3c(c2)OCO3)no1	79µM*	-8%[70.6 µM]	?	i
O=S(=O)(N[C@H]1CO[C@H]2[C@@H]1OC[C@@H]2n1cc(CC2CCCCC2)nn1)c1cccs1	79µM*	-26%	?	i
Cc1cccc(-c2noc([C@@H]3Cc4nc[nH]c4CN3C(=O)c3ccc(-c4ccccc4)cc3)n2)c1	35µM*	-26%	20µM*	i
Cc1ccccc1-c1cn[nH]c1C1CCN(C(=O)CN2CCNC(=O)C2)CC1	-5%	-16%	-7%	i
Cc1ccc(-c2ccccc2CN2CCN(C(=O)c3ccc(Cl)nc3)CC2)cc1Cl	?	/	35µM*	/
NC(=O)Cc1c[nH]c2ncc(-c3cccc(OC(F)(F)F)c3)cc12	?	-11%[70.6 µM]	?	i
Cc1ccccc1Cn1cc(-c2ccncc2)cc1C(=O)N1CCCC(C)C1 (stereo not drawn)	45µM*	-8%	?	i
O=C1NC(=NC2CCCC2)C2(CCN(Cc3cccnc3)CC2)N1c1cc(F)cc(F)c1	i	/	32µM*	/
CS(=O)(=O)c1ccc(CN2CCN3C(=O)N(c4ccccc4)C[C@H]3C2)cc1	?	-1%[70.6 µM]	?	i
O=C(O)C1c2ccccc2CC(=O)N1Cc1ccccc1 (stereo not drawn)	7%	-3%	i	i
COc1cccc(CNC(=O)Cn2c(-c3cccc(Cl)c3)nc(C)c(CCO)c2=O)c1	22µM*	4%	?	i
O[C@]12CCNC[C@H]1CN(Cc1cccc(N3CCOCC3)c1)CC2	-8%	2%	0%	i
CC1Oc2ccc(NC(=O)COc3ccccc3)cc2CN(Cc2ccccc2Cl)C1=O (stereo not drawn)	25µM*	-5%	?	i
CC1(c2cccnc2)N(CC2CC2)C(=O)OC12CCN(C(=O)c1ccc(Oc3ccccc3)cc1)CC2 (stereo not drawn)	?	-13%	?	i
COc1ccc(-c2cc(C[C@H]3CNCC[C@H]3CC(=O)N3CCN(c4ccccc4)CC3)no2)cc1	40µM*	-1%	25µM*	i
CC(C)(C)c1cc(C(=O)N2CCOCC2)nn2cccc12	-13%[172 µM]	/	-10%[138 µM]	/

Assay outcomes as filed in PubChem.
